A selection: hits, their analogues and other compounds. The true share with any hit is near 19%.
Pf growth 96h = Primary qHTS for delayed death inhibitors of the malarial parasite plastid, 96 hour incubation; P. falciparum luciferase reporter growth, 96 h; Potency, µM (series often up to 28.7 µM), for inactives: top-dose activity change, negative = inhibition, actives largely listed as inhibitors; 320,000 tested, 6.9% active; AID 504834, 2011; also: potency is read from the fitted curve at half-maximal effect; % is scaled to controls: 0 for no effect and ±100 for the full control effect
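Two parasite generations (96 h, 37 C, 5% CO2) of compound exposure in infected erythrocytes (0.05% parasitemia, 2% hematocrit). Luciferase-reporter P. falciparum; decreased luminescence indicates inhibited growth, aimed at apicoplast-acting delayed death.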
CHX counter = Cycloheximide Counterscreen for Small Molecule Inhibitors of Shiga Toxin; max response, %; cell reporter, cycloheximide protein synthesis inhibition counterscreen; 300,000 tested, 12% active; in the data active = max response mostly above about 13%, no sharp cut-off; inactive = mostly below about 14%; also: read at 38.3 µM for the half of the compounds with a filed dose; 0% is about no effect
MARV entry inh = qHTS for inhibitors of binding or entry into cells for Marburg Virus. Potency, µM (top dose mostly 37.8 µM), for the others: at the highest dose activity change, negative = inhibition, hits mostly inhibitors. Marburg virus pseudotyped entry inhibition, cell reporter. AID 540276, 2011. 300,000 tested, 1.8% active; calls by dose curve; tested in HEK293 cells; also: potency is read from the fitted curve at half-maximal effect; % is scaled to controls: 0 for no effect and ±100 for the full control effect
Shiga toxin inh = A qHTS for Small Molecule Inhibitors of Shiga Toxin | Vero cells, Shiga toxin protein synthesis inhibition reporter | inhibition, % at 38.7 µM | 290,000 tested, 9.2% active | AID 2315, 2010; in the data active = inhibition mostly above about 28%, no sharp cut-off; inactive = mostly below about 43%; also: 0% is about no effect
Pf growth 48h = Primary qHTS for delayed death inhibitors of the malarial parasite plastid, 48 hour incubation; P. falciparum luciferase growth in erythrocytes, 48 h; Potency, µM (highest dose often 28.7 µM), for inactives: at the top dose activity change, negative = inhibition, hits mostly inhibitors; 310,000 tested, 5.9% active; AID 504832, 2011; also: potency is read from the fitted curve at half-maximal effect; % is scaled to controls: 0 for no effect and ±100 for the full control effect
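Growth was read as firefly luciferase luminescence after a 48 h, 37 C, 5% CO2 exposure of compounds to reporter-bearing P. falciparum cultures (0.1% parasitemia, 2% hematocrit final) in Albumax-supplemented RPMI 1640.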
LASV entry inh = qHTS for Inhibitors of binding or entry into cells for Lassa Virus; AID 540256, 2011; Potency, µM (titrated, usually from 37.9 µM), without a hit: at the highest dose activity change, negative = inhibition, actives largely listed as inhibitors; Lassa virus pseudotype entry inhibition, cell reporter; 300,000 tested, 1.2% active; calls by dose curve; tested in HEK293 cells; also: potency is read from the fitted curve at half-maximal effect; % is scaled to controls: 0 for no effect and ±100 for the full control effect; nearly all actives have a fitted effect of over 50% in size
Numbers without * were called inactive; i = inactive; u = inconclusive; x = no result given; + = active, no number; ! = a repeat was not active; [ ] = dose if it differs, or a comment. Unless noted, calls follow the shape of the dose curve; as a rule, active = well fitted inhibition curve with a large enough effect; inconclusive = small, poorly fitted or top-dose-only effect, or another doubt; inactive = no such curve, though single readings can be large or run the other way.

SMILES	Pf growth 96h	CHX counter	MARV entry inh	Shiga toxin inh	Pf growth 48h	LASV entry inh
CC(=O)Nc1c(Nc2ccccc2)c2ccccc2oc1=O	u	-2	7%[46.1 µM]	-6	16%	6%[46.1 µM]
COc1ccc(-c2noc(CN3CCN(c4ccccc4)CC3)n2)cc1	u	1	x	4	x	x
Cc1c(Cl)cccc1N1C(=O)CC(NNC(=O)c2cccs2)C1=O (stereo unspecified)	9%	20*	u	18	7%	-1%
COC(CNC(=O)c1ccc(N2CCC3(CC2)OCCO3)c([N+](=O)[O-])c1)OC	0%	-1	-4%	-6	16%	7%
CCCCCC(=O)Nc1ccc(-c2csc(N)n2)cc1	3%	57*	u	123*	u	-2%
COc1ccc(C(=O)C2CCCN(Cc3cccn3-c3cccnc3)C2)cc1OC (stereo unspecified)	39%	3	-1%[46.1 µM]	-3	u	14%
Oc1ccc(C2NCc3ccccc3-n3cccc32)cc1Cl (stereo unspecified)	31%	-1	u	-5	0.66µM*	13%
O=S(=O)(c1cnccc1N1CCN(CCO)CC1)N1CCCCC1	37%	0	-1%	-7	6%	8%
CCN(CC)CCCN(C(=O)c1cccc(C)c1)c1nc(-c2ccc(OC)cc2)cs1	4.1µM*	-9	x	x	u	x
Cc1cn2c(=O)cc(COC(=O)COc3ccc(F)cc3)nc2s1	x	x	x	x	x	6%[46.1 µM]
CC1(C(=O)Nc2cccc(Br)c2)Cc2ccccc2C(=O)O1 (stereo unspecified)	x	x	12%[46.1 µM]	x	x	22%[46.1 µM]
CS(=O)(=O)c1ccc2nc(NC(=O)Nc3ccc(Cl)cc3)sc2c1	1.2µM*	8	-11%	-13	u	-4%
C=C1c2cccc(O)c2C(O)=C2C(=O)[C@@]3(O)C(O)=C(C(N)=O)C(=O)[C@@H](N(C)C)[C@@H]3[C@@H](O)[C@H]12	1.3µM*	x	u	x	3.2µM*	u
Cc1nc(-c2cccc(NC(=O)c3cccc(S(=O)(=O)N4CCCC4)c3)c2)cs1	u	x	x	x	12µM*	x
C=CCC(=O)N1CCCC(CNC(=O)c2ccc(-c3ccccc3)cc2)C1 (stereo unspecified)	4%	9	u	11	-5%	u
COC(=O)Cc1c(C)c2ccc(OC(C)C)cc2oc1=O	24%	48*	x	96*	30%	x
CC(=O)Oc1ccc(/C=N/NC(=S)Nc2ccccc2)cc1	13%	53*	u	35	157%	u
C[C@@H](NC(=O)OC(C)(C)C)C(=O)NCC1CCC(C(=O)N[C@@H](Cc2ccccc2)C(=O)O)CC1 (stereo partly specified)	-3%	3	x	3	-7%	x
CN(C)S(=O)(=O)c1cccc(C(=O)Nc2ccccc2[N+](=O)[O-])c1	-5%	18*	u	51*	41%	3%
CCCCC(=O)NC(c1ccc(N(CC)CC)cc1)c1ccc2cccnc2c1O (stereo unspecified)	11%	0	u	-14	u	u
Cc1cc(/C=C2\SC(=S)N(C)C2=O)c(C)n1-c1ccc(O)cc1	0%	52*	x	70*	68%	x
O=C(O)c1cccc(N/N=C/c2sc(N3CCOCC3)nc2-c2ccccc2)c1	5.2µM*	128*	u	176*	u	5%
CCCOC(=O)c1ccc(-c2c(C)noc2-c2ccc(OC)cc2O)o1	x	-1	u	-17	0.74µM*	-20%
COc1ccc(C=O)cc1CN1C(=O)c2ccccc2C1=O	0.15µM*	-4	-3%[46.1 µM]	x	u	6%[46.1 µM]
C/C(=N/NC(=O)c1cc(C2CC2)[nH]n1)c1cccs1	18%	25*	10µM*	5	x	2.6µM*
SMILES	Pf growth 96h	CHX counter	MARV entry inh	Shiga toxin inh	Pf growth 48h	LASV entry inh
CCN(CC)S(=O)(=O)c1cc(C(=O)Nc2ccccc2[N+](=O)[O-])ccc1Cl	55%	27*	u	41*	26%	u
Cc1ccc(NC(=O)Nc2cccc(F)c2)nc1	u	26*	x	21	140%	x
COc1ccc(C2C(C(=O)N3CCN(c4ccccn4)CC3)CC(=O)N2c2ccc(OC)cc2)cc1 (stereo unspecified)	10%	-3	u	-11	4.7µM*	10%
CCOC(=O)C1CCN(Cc2cccc(OC)c2)CC1	9%	-3	-1%	-9	x	6%
Cc1ncc(C[n+]2csc(CCOP(=O)(O)OP(=O)(O)O)c2C)c(N)n1	-3%	9	x	3	-2%	x
COc1ccccc1NC(=O)N1CCC(C(=O)c2ccc(Cl)cc2)CC1	17%	-3	1%[46.1 µM]	-5	-3%	-27%
C=CCN(c1ccccc1)S(=O)(=O)c1cccc(C(=O)NCC2CCCO2)c1 (stereo unspecified)	-2%	-3	-1%	-5	-3%	u
Brc1ccc(-c2cn3c(n2)SCC3)cc1	-14%	35*	u	100*	197%	u
O=C(COc1ccc2c(c1)CCC2)NCc1ccccc1	22%	15	6%	15	4%	u
COc1ccc(C2=NOC(C(=O)Nc3cccc(O)c3)C2)cc1 (stereo unspecified)	5.2µM*	11	-5%	4	23%	u
Cc1ccc(C(=O)C(C)CN2CCCCC2)cc1 (stereo unspecified)	13µM*	x	x	x	13µM*	x
CCCn1c(SCc2nc(-c3ccc(OC)c(OC)c3)no2)nnc1-c1ccccc1	x	x	5.6µM*	x	x	-26%[46.1 µM]
O=C1C(=O)N(CCN2CCOCC2)C(c2ccc(Cl)cc2)/C1=C(/O)c1ccc(S(=O)(=O)N2CCOCC2)cc1 (stereo unspecified)	2.6µM*	-1	-1%[46.1 µM]	-14	-40%	4%
Cc1ccc(-c2c(C#N)c(N)nc3c2CCCC3)o1	u	1	x	20	10µM*	x
Cc1ccc(-c2cc3cccc[n+]3cc2-c2ccc(C)cc2)cc1	u	1	3.2µM*	17	0.41µM*	6.5µM*
CC(C)(Oc1ccc(Cl)cc1)C(=O)Nc1nc2ccc(S(C)(=O)=O)cc2s1	x	x	-13%[46.1 µM]	x	x	18%[46.1 µM]
CN1CCN(C(=S)NC(=O)/C=C/c2ccccc2)CC1	x	19	5%	33	9%	7%
COc1cccc2sc(Nc3nnc(-c4ccccc4Cl)o3)nc12	1.3µM*	0	u	-3	9.3µM*	u
CC1(C)CC(N2CCN(Cc3ccccc3)CC2)=CC(=[N+]2CCCCC2)C1	0.52µM*	0	6.5µM*	-3	0.83µM*	u
Cc1oc2ccccc2c1-c1cn2c(n1)SCC2	u	11*	10%	24	4%	20%
Oc1ccc2ccccc2c1C1Nc2cccc3cccc(c23)N1	x	0	5%	-13	u	14%
C/C(=N\N=C(/N)c1nonc1N)c1ccc2c(c1)OCO2	167%	81*	x	55*	297%	x
COc1ccc(CN2C(=NC(=O)COc3ccccc3)SC3CS(=O)(=O)CC32)cc1 (stereo unspecified)	u	-3	4%[46.1 µM]	-8	u	0%[46.1 µM]

Screening data (PubChem)
